From PubChem BioAssay
Records with an inconclusive call do not appear. The source made the active and inactive calls.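 Rule for the calls, unless noted: active = GFP signal, as percent of the solvent control, above the screen mean plus 3 SD, about 149; inconclusive = no reading because the compound's own fluorescence upset strain identification; inactive = the rest.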

Columns and labels:
[1] = yeast TOR pathway RPL19A-GFP modulators, primary screen, cell-based, S. cerevisiae, multiplex flow cytometry (AID 1862; in the data active = percent of DMSO control GFP below about 86%;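 note: lower values mimic rapamycin by blocking the RPL19A rise seen in DMSO cells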); settings: S. cerevisiae RPL19A-GFP strain, flow cytometry fluorescence, 3 h; at 10 µM; stronger effect = lower value
[2] = modulators of MEP2-GFP levels in yeast, primary screen, S. cerevisiae, multiplex flow cytometry (AID 1867;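 active = GFP response, as percent of the DMSO control, above the screen-wide mean plus 3 SD, about 139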;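 note: median GFP channel fluorescence of barcode-gated MEP2-GFP cells measured by flow cytometry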); settings: S. cerevisiae MEP2-GFP strain, 3 h, at 10 µM, stronger effect = higher value, 100% means same as DMSO wells
[3] = modulators of CIT2-GFP expression in yeast, primary screen, S. cerevisiae, GFP fusion, multiplex flow cytometry (AID 1870;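 active = percent response above a set limit, the screen-wide mean plus 3 SD, cut at about 130% in these data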;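 note: barcoded CIT2-GFP strain pooled with four other GFP strains with rapamycin as positive control; median GFP fluorescence per well over plate mean of DMSO wells so 100% = DMSO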); settings: 3 h, at 10 µM, stronger effect = higher value
[4] = modulators of LAP4-GFP expression in yeast, primary screen, S. cerevisiae, multiplex flow cytometry (AID 1873); settings: 3 h, at 10 µM, stronger effect = higher value
[5] = modulators of AGP1-GFP expression in yeast TOR pathway, primary screen, cell-based, multiplex flow cytometry, S. cerevisiae (AID 1887;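 active = GFP signal above the screen-wide mean plus 3 SD, that is over about 124.5% of the solvent control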;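 note: AGP1-GFP fusion strain of S. cerevisiae within a five-strain barcoded multiplex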); settings: 3 h, at 10 µM, stronger effect = higher value
[6] = inhibitors of CD8+ T cell-vesicle binding, pilot screen, LFA-1/ICAM-1 modulator project, MLPCN validation set, flow cytometry (AID 2523;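 active = response below a set limit, under 55% cells CD8-positive and vesicle-bound, and CD8 cells' 90th-percentile brightness under 279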;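 for vesicle binding response: mean PE anti-B7-1 fluorescence of CD8+ cells relative to row control; 100% = QL9-loaded vesicles with DMSO vehicle in the same plate row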); settings: 2C mouse CD8+ T cells, at 7 µM, stronger effect = lower value; double positive events: measured here: CD8+/vesicle+ event percentage
[7] = target: Integrin beta-1 (Homo sapiens) + Integrin alpha-4 (Homo sapiens) (UniProt P13612+P05556); assay: inhibition of HUTS-21 binding to VLA-4, pilot screen, VLA-4 allosteric modulator project, U937 cells, HUTS-21 mAb, flow cytometry, validation set (AID 2674;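 active = inhibition above 50%, about 3 SD of the validation set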;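 note: antibody binding induced by the VLA-4 ligand LDV present at three times its Kd; 0% = LDV ligand with antibody and no compound and 100% = antibody without LDV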); settings: HUTS-21 LIBS mAb binding, at 6.7 µM, stronger effect = higher value, binding induced by LDV ligand
[8] = superoxide lowering in aged yeast cells, pilot screen, validation compound set (AID 2706;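 active = superoxide response below 65% of plate, a cut near 3 SD across the whole screen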;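 note: yeast exposed to compound for one week at 30 degrees C before staining; 100% = mean of all compound wells on the same plate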); settings: S. cerevisiae aging, superoxide DHE fluorescence; at 10 µM; stronger effect = lower value
[9] = target: Beta-adrenergic receptor kinase 1 (Homo sapiens) (UniProt P25098); assay: GRK2 binders displacing RNA aptamer, biochemical, validation, human GRK2, bead flow cytometry (AID 488806;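 active = aptamer binding inhibition above 30%, about 3 SD of noise from non-fluorescent compounds; inactive = inhibition at or below 30%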); settings: bead-bound GRK2, FAM-aptamer displacement, at 10 µM, stronger effect = higher value
[10] = target: Beta-2 adrenergic receptor (Homo sapiens) (UniProt P07550); assay: beta2AR agonists driving receptor internalization, pilot screen, cell-based, FAP fluorogen, flow cytometry, validation set (AID 504459;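 active = percent response above 42, roughly 3 SD of non-fluorescent test compounds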;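 note: agonist-driven loss of surface beta2AR via internalization measured by FAP dye flow cytometry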); settings: Am2.2-beta2AR cells, FAP surface receptor flow cytometry; at 10 µM; stronger effect = higher value
[11] = target: AP-2 complex subunit beta (Homo sapiens) (UniProt P63010); assay: inhibitors of arrestin peptide binding to AP2, pilot screen, biochemical, validation set, GST-AP2 beads, flow cytometry (AID 504541;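 active = inhibition above 54%, about 3 SD of non-fluorescent compounds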;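 note: AP2 carries R879A mutation and is captured from E. coli lysate; bead-bound FITC arrestin peptide fluorescence measuring arrestin peptide binding to AP2; 0% = DMSO wells and 100% = excess unlabeled arrestin peptide control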); settings: FITC arrestin peptide, at 10 µM, stronger effect = higher value, AP2 beta2 appendage fragment, R879A mutant
[12] = yeast V-ATPase proton transport modulators, S. cerevisiae, pHLuorin, HTS validation (AID 504600; in the data active = response above about 15%;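 note: plate controls were DMSO for no effect and reference compound for full effect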); settings: S. cerevisiae pHLuorin cytosolic pH, at 10 µM, stronger effect = higher value
[13] = test system: anti-desmoglein-3 scFv antibody binding to human DSG3; assay: inhibitors of anti-DSG3 scFv binding to DSG3, pilot screen, biochemical, validation compound set, bead-based, flow cytometry (AID 588368;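 active = binding below the plate cutoff, the plate median minus 3 SD, with a reading above zero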;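 note: signal is the median channel fluorescence of bead-bound GFP antibody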); settings: Protein G beads, DSG3-Fc, scFv-GFP binding, at 10 µM, stronger effect = lower value
[14] = inhibitors of fungal efflux pumps CDR1, CDR2, MDR1, pilot screen, validation compound set, multiplex, phenotypic (AID 588506;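 active = efflux inhibition above 0.42, the validation set average plus 4 SD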;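 note: Nile Red retained in cells so higher fluorescence means more efflux inhibition; 0 = negative control wells and 1 = enniatin B 25 µM full block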); settings: S. cerevisiae pump-expressing triplex, Nile Red efflux flow cytometry; at 10 µM; stronger effect = higher value; the pumps come from Candida albicans
[15] = target: ATP-binding cassette sub-family B member 6 (Homo sapiens) (UniProt Q9NP58); assay: ABCB6 transporter inhibitors, pilot screen, K562-ABCB6 cells, flow cytometry, validation set (AID 588550;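 active = inhibition above the screen-wide mean plus 3 SD, about 51%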;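 note: 0% = DMSO wells and 100% = benzethonium chloride 70 µM positive control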); settings: K562-ABCB6 porphyrin accumulation, 1 h, at 10 µM, stronger effect = higher value
[16] = promoters of myeloid differentiation in arrested cells, primary screen, cell-based, GFP/MAC1 double positive, flow cytometry, validation set (AID 588685;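 active = differentiation response of at least 50%, scaled between solvent and reference control, from cells with both markers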;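 note: compound exposure lasts four days before antibody staining and flow analysis; 0% = DMSO wells and 100% = 5 µM fulvestrant positive control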); settings: ER-HoxA9 marrow cells, stronger effect = higher value, normalized: vehicle 0, fulvestrant 100

Chain of Integrin beta-1 (Homo sapiens) + Integrin alpha-4 (Homo sapiens) (P05556 whole entry, looked up): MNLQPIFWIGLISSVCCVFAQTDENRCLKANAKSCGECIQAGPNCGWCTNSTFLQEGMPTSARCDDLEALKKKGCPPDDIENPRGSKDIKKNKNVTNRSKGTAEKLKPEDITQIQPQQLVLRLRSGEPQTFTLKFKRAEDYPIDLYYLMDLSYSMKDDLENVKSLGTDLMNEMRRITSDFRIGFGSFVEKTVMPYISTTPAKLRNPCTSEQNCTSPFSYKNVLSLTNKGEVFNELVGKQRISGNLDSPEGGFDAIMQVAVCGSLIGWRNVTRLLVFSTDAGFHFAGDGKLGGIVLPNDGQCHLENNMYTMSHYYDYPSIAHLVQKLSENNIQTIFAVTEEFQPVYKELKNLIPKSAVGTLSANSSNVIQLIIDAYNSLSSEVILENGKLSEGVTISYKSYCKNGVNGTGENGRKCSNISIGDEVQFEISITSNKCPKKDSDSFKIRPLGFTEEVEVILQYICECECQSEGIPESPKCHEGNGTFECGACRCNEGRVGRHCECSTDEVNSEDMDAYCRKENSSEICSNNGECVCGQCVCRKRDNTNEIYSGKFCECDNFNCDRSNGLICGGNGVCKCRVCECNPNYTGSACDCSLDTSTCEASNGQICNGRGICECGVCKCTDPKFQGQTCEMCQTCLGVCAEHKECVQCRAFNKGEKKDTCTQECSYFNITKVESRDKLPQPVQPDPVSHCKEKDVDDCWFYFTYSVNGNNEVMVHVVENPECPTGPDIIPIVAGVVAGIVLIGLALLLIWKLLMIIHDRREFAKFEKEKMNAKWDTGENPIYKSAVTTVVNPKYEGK
Chain of Integrin beta-1 (Homo sapiens) + Integrin alpha-4 (Homo sapiens) (P13612 whole entry, looked up): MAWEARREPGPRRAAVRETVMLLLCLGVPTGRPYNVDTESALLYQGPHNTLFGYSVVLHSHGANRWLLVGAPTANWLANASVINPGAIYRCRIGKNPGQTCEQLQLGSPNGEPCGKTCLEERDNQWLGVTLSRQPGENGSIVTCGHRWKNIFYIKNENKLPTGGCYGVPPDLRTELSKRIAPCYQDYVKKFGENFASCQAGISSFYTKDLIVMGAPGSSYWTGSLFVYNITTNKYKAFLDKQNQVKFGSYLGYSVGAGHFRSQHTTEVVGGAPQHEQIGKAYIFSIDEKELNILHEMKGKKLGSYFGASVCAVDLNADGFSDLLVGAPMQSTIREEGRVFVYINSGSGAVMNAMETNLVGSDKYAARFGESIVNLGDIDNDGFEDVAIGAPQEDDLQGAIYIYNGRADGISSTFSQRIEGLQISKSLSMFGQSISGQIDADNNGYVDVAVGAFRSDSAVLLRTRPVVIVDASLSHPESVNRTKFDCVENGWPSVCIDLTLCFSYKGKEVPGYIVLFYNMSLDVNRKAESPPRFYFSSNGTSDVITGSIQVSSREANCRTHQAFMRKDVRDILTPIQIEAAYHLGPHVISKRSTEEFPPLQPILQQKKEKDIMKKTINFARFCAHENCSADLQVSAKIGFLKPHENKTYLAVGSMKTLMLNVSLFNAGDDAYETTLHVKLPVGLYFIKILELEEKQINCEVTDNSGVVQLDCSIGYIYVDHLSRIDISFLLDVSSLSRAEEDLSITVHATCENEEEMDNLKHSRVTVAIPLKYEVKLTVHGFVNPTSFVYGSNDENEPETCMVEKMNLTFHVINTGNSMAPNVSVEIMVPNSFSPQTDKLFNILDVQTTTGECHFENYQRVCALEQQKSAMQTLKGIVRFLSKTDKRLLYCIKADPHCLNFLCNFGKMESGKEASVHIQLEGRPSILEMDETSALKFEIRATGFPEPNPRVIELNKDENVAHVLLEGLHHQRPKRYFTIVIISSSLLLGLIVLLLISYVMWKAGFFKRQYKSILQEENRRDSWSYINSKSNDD
Chain of ATP-binding cassette sub-family B member 6 (Homo sapiens) (Q9NP58 whole entry, looked up): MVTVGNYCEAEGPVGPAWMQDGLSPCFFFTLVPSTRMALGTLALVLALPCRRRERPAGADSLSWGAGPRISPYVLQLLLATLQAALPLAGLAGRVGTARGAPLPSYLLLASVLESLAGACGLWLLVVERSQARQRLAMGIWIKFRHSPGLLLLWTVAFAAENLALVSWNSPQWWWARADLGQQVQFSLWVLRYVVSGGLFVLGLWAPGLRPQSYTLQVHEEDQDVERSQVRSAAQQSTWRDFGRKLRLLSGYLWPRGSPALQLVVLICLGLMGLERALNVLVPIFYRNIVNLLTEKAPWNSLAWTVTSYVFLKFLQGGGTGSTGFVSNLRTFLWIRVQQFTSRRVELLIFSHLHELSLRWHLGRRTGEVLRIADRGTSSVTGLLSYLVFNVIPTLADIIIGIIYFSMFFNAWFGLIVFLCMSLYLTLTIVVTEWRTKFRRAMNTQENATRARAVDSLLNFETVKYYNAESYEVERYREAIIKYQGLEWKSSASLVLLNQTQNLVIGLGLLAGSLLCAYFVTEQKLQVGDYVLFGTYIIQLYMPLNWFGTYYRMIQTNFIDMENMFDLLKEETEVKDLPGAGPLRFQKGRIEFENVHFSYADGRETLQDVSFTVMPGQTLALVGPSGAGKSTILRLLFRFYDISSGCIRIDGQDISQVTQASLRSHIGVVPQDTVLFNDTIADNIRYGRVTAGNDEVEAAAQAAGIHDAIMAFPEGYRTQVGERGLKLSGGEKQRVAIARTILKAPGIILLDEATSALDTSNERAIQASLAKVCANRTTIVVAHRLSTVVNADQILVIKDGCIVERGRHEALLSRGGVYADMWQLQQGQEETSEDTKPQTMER
Chain of Beta-adrenergic receptor kinase 1 (Homo sapiens) (P25098 whole entry, looked up): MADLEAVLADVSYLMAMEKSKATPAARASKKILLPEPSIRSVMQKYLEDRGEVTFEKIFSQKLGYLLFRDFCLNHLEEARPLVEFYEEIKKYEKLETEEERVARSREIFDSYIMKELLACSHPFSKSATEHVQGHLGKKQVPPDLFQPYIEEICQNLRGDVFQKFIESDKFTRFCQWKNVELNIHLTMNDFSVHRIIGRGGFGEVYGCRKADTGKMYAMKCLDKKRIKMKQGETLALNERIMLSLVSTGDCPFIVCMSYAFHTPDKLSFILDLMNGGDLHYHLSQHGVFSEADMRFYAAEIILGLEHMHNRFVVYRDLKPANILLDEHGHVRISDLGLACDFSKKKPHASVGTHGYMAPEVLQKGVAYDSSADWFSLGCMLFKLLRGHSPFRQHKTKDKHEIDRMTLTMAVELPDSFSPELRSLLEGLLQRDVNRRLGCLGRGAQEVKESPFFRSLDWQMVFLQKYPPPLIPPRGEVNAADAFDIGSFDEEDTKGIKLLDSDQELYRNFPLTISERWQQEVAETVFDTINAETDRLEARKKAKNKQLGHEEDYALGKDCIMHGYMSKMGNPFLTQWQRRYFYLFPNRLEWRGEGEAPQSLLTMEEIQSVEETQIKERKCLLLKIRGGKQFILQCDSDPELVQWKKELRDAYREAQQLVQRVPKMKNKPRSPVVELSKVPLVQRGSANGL
Chain of AP-2 complex subunit beta (Homo sapiens) (P63010 whole entry, looked up, the tested form may be a part, one chain of several): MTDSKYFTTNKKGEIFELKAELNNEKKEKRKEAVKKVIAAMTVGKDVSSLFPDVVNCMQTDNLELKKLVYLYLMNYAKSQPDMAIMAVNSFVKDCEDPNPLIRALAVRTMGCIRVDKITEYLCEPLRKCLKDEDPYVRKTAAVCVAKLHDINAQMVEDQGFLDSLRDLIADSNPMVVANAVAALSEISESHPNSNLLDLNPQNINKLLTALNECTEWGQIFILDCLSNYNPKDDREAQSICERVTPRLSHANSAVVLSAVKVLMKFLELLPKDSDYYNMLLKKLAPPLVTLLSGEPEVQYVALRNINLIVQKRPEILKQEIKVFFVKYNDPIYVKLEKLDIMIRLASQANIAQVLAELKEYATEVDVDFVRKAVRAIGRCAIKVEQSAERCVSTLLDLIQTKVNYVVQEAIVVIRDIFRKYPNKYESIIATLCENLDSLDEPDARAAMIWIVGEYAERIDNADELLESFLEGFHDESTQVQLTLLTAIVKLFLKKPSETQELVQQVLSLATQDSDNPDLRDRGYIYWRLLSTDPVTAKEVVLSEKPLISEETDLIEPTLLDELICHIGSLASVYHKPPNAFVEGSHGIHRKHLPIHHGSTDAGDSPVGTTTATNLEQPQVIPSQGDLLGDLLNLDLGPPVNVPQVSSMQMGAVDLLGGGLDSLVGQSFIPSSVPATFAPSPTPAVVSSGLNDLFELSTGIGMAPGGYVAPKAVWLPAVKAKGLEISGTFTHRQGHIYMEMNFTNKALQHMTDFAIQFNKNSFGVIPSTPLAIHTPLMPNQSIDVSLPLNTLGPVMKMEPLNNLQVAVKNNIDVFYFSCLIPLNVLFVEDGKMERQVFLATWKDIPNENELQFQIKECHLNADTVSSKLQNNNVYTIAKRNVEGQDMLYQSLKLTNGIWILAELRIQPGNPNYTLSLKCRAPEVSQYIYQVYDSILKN
Chain of Beta-2 adrenergic receptor (Homo sapiens) (P07550 whole entry, looked up): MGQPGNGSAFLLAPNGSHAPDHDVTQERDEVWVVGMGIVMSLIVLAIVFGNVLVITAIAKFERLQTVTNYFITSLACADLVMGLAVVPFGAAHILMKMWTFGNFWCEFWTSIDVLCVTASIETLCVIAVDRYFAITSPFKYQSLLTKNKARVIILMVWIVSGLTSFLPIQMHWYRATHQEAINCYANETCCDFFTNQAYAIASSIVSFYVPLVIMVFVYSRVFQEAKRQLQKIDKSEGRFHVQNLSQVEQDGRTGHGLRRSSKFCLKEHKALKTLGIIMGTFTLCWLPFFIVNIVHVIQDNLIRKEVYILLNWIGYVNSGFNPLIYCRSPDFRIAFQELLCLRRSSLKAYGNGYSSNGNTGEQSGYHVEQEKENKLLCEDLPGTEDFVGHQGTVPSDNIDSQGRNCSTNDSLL

COc1ccc(C2NC(=O)c3ccccc3O2)c(OC)c1OC (stereo not given)
inactive: percent of DMSO control GFP [1] 105% | GFP response vs DMSO [2] 104% | percent response of DMSO control [3] 111% | GFP response vs DMSO [4] 101% | GFP response, % of DMSO [5] 104% | vesicle binding response [6] 200% | inhibition [7] -7.72% | superoxide response (% of plate) [8] 89.7% | aptamer binding inhibition [9] 5% | response [10] -12.7% | inhibition [11] -2.37% | response [12] 1.87% | binding (% of control) [13] 95.5% | efflux inhibition (fraction of control) [14] 0.11 | inhibition [15] 0% | differentiation response [16] -1.71%
61.2%: double positive events [6]

O=C1CN(O)C=C2N=c3ccccc3=C2N1c1ccc([N+](=O)[O-])cc1
inactive: percent of DMSO control GFP [1] 106% | GFP response vs DMSO [2] 108% | percent response of DMSO control [3] 107% | GFP response vs DMSO [4] 101% | GFP response, % of DMSO [5] 107% | vesicle binding response [6] 124% | inhibition [7] -17.2% | superoxide response (% of plate) [8] 106% | aptamer binding inhibition [9] 2% | response [10] -10.9% | inhibition [11] -5.08% | response [12] 1% | binding (% of control) [13] 100% | efflux inhibition (fraction of control) [14] -0.13 | inhibition [15] 19% | differentiation response [16] -3.11%
61.3%: double positive events [6]

CCOC(=O)c1oc2cc(O)cc(C)c2c(=O)c1-c1cscn1
inactive: percent of DMSO control GFP [1] 100% | GFP response vs DMSO [2] 105% | percent response of DMSO control [3] 91% | GFP response vs DMSO [4] 119% | GFP response, % of DMSO [5] 102% | vesicle binding response [6] 182% | inhibition [7] 3.67% | superoxide response (% of plate) [8] 101% | aptamer binding inhibition [9] 4% | response [10] -3.97% | inhibition [11] 24.6% | response [12] -5.59% | binding (% of control) [13] 101% | efflux inhibition (fraction of control) [14] -0.06 | inhibition [15] 3% | differentiation response [16] 5.6%
58.7%: double positive events [6]

CC(C)COCC1CC2(CC(C)(c3csc(N)n3)OC2=O)C(=O)O1 (stereo not given)
inactive: percent of DMSO control GFP [1] 105% | GFP response vs DMSO [2] 97.2% | percent response of DMSO control [3] 102% | GFP response vs DMSO [4] 84.8% | GFP response, % of DMSO [5] 102% | vesicle binding response [6] 78.1% | inhibition [7] -9.79% | superoxide response (% of plate) [8] 93% | aptamer binding inhibition [9] 5% | response [10] -1.1% | inhibition [11] 0.87% | response [12] -4.21% | binding (% of control) [13] 94% | efflux inhibition (fraction of control) [14] 0.14 | inhibition [15] -16% | differentiation response [16] -4.64%
60.8%: double positive events [6]

CNCCCC1c2ccccc2C=Cc2ccccc21
inactive: percent of DMSO control GFP [1] 96.1% | GFP response vs DMSO [2] 116% | percent response of DMSO control [3] 108% | GFP response vs DMSO [4] 83.1% | GFP response, % of DMSO [5] 97% | vesicle binding response [6] 307% | inhibition [7] 8.4% | superoxide response (% of plate) [8] 103% | aptamer binding inhibition [9] -3% | response [10] 23.4% | inhibition [11] -2.69% | response [12] 0.79% | binding (% of control) [13] 101% | efflux inhibition (fraction of control) [14] 0.16 | inhibition [15] 9% | differentiation response [16] -3.28%
71.4%: double positive events [6]

COc1cc(CNc2ccc(C)c(C)c2)cc(OC)c1OC
60.3%: double positive events [6]
inactive: percent of DMSO control GFP [1] 99% | GFP response vs DMSO [2] 108% | percent response of DMSO control [3] 107% | GFP response vs DMSO [4] 113% | GFP response, % of DMSO [5] 111% | vesicle binding response [6] 256% | inhibition [7] 6.55% | superoxide response (% of plate) [8] 90.2% | aptamer binding inhibition [9] 0% | response [10] -29.1% | inhibition [11] 16.2% | response [12] -0.73% | binding (% of control) [13] 101% | efflux inhibition (fraction of control) [14] 0 | inhibition [15] -8% | differentiation response [16] -16.8%

CC(NC(=O)c1cccnc1)C(=O)O (stereo not given)
active: vesicle binding response [6] 54.6%
53.1%: double positive events [6]
inactive: percent of DMSO control GFP [1] 105% | GFP response vs DMSO [2] 98.5% | percent response of DMSO control [3] 114% | GFP response vs DMSO [4] 78.6% | GFP response, % of DMSO [5] 90.5% | inhibition [7] -5.89% | superoxide response (% of plate) [8] 94.6% | aptamer binding inhibition [9] 4% | response [10] -9.77% | inhibition [11] 0.46% | response [12] -5.71% | binding (% of control) [13] 99.1% | efflux inhibition (fraction of control) [14] -0.1 | inhibition [15] 8% | differentiation response [16] -7.2%

C=C(C)[C@@H]1CC=C(CN2CCC(N3CCC(C(=O)N4CCCC4)CC3)CC2)CC1
60.1%: double positive events [6]
inactive: percent of DMSO control GFP [1] 105% | GFP response vs DMSO [2] 91.9% | percent response of DMSO control [3] 120% | GFP response vs DMSO [4] 92% | GFP response, % of DMSO [5] 101% | vesicle binding response [6] 292% | inhibition [7] 1.62% | superoxide response (% of plate) [8] 92.9% | aptamer binding inhibition [9] -18% | response [10] -3.2% | inhibition [11] -12.5% | response [12] 1.83% | binding (% of control) [13] 130% | efflux inhibition (fraction of control) [14] 0.08 | inhibition [15] -18% | differentiation response [16] 6.11%

O=C(O)c1ccc(N2C(=O)/C(=C\c3ccccc3)N=C2c2ccccc2)cc1
58.6%: double positive events [6]
inactive: percent of DMSO control GFP [1] 103% | GFP response vs DMSO [2] 106% | percent response of DMSO control [3] 99.7% | GFP response vs DMSO [4] 110% | GFP response, % of DMSO [5] 98% | vesicle binding response [6] 120% | inhibition [7] -5.11% | superoxide response (% of plate) [8] 111% | aptamer binding inhibition [9] 2% | response [10] -17.4% | inhibition [11] -10.8% | response [12] -0.35% | binding (% of control) [13] 98.1% | efflux inhibition (fraction of control) [14] -0.2 | inhibition [15] -15% | differentiation response [16] -0.18%

CC1(C)CC(NCc2ccccc2)CCO1 (stereo not given)
inactive: percent of DMSO control GFP [1] 103% | GFP response vs DMSO [2] 97.6% | percent response of DMSO control [3] 96.4% | GFP response vs DMSO [4] 101% | GFP response, % of DMSO [5] 114% | vesicle binding response [6] 226% | inhibition [7] 13.4% | superoxide response (% of plate) [8] 94.9% | aptamer binding inhibition [9] 0% | response [10] -7.51% | response [12] 5.23% | binding (% of control) [13] 101% | efflux inhibition (fraction of control) [14] 0.04 | inhibition [15] 4% | differentiation response [16] -7.94%
active: inhibition [11] 60.9%
60.6%: double positive events [6]
